Experimental data published in PubChem BioAssay (EPA / NIEHS).
Active and inactive are the calls of the source. Rule for the calls: active = hit-call score of the fitted dose curve at least 0.9, where 1 is the maximum; inactive = score below 0.9.

Experiments:
[1] = ATG_CRE_CIS: Attagene CIS-FACTORIAL HepG2 Assay for human cAMP Responsive Element (CRE) binding protein 3 (AID 2282926); settings: HepG2 CRE cis-reporter, Attagene multiplexed mRNA; actives raise or lower the signal
In short: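 Induced reporter mRNA from a CRE cis element, measured in HepG2 among many multiplexed units at 24 h. Detection used RT-PCR plus capillary electrophoresis of fluorescent fragments; DMSO served as negative control.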

[2] = ATG_CMV_CIS: Attagene CIS-FACTORIAL HepG2 Assay for human CMV (Internal Marker) (AID 2282928); settings: HepG2 CMV promoter reporter, transcription factor profiling; actives raise or lower the signal;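 note: endpoint acts as a background internal control marker rather than a target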
In short: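 Fluorescence intensity of RT-PCR-derived reporter fragments, resolved by capillary electrophoresis, gives the signal. HepG2 liver cells bearing transfected cis-element reporters were treated 24 h; activity in either direction was fit relative to DMSO-treated controls.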

[3] = ATG_DR4_LXR_CIS: Attagene CIS-FACTORIAL HepG2 Assay for human Liver X Receptor (LXR), DR4 submotif (AID 2282929); settings: HepG2 Attagene DR4 cis-reporter, mRNA transcription; actives raise or lower the signal
In short: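 Fluorescence intensity of labelled reporter cDNA fragments, separated by capillary electrophoresis, gives the signal. HepG2 cells bearing cis-regulated reporter constructs were treated 24 h; activity fitted bidirectionally relative to DMSO negative control.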

[4] = molecular target: Aryl hydrocarbon receptor (Homo sapiens) (UniProt P35869); test: ATG_Ahr_CIS: Attagene CIS-FACTORIAL HepG2 Assay for human Aryl Hydrocarbon Receptor (Ahr) (AID 2282930); settings: HepG2 AhR cis-factorial reporter transcription; actives raise or lower the signal
In short: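 Reporter mRNA levels, quantified by RT-PCR and fluorescent capillary electrophoresis, reflect endogenous AhR transcriptional activity in HepG2 cells carrying transfected cis-promoter reporter constructs. Readout at 24 h post-dose; gain or loss fitted against DMSO baseline.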

[5] = ATG_AP_2_CIS: Attagene CIS-FACTORIAL HepG2 Assay for human Activator Protein 2 (AP-2) (AID 2282932); settings: HepG2 AP-2 cis-reporter, Attagene transcription factor profiling; actives raise or lower the signal
In short: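 Endogenous transcription factor activity is reported through transfected multiplex reporter constructs in HepG2, after 24 h of compound exposure. Transcripts were quantified by RT-PCR and capillary electrophoresis of fluorescent fragments. Bidirectional fit against DMSO.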

[6] = ATG_BRE_CIS: Attagene CIS-FACTORIAL HepG2 Assay for human Bone Morphogenetic Protein (BMP) Response Element (BRE) (AID 2282933); settings: HepG2 BMP response element reporter, Attagene transcription factor profiling; actives raise or lower the signal
In short: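 A HepG2 multiplex reporter system measured inducible reporter mRNA 24 h post-dosing. Detection: RT-PCR, 6-FAM primer extension, HpaI digestion, capillary electrophoresis. Activity fitted bidirectionally relative to DMSO.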

[7] = molecular target: Retinoic acid receptor alpha (Homo sapiens) (UniProt P10276); test: ATG_DR5_RAR_CIS: Attagene CIS-FACTORIAL HepG2 Assay for human Retinoic Acid Receptor Alpha (RARE), DR5 submotif (AID 2282934); settings: HepG2 Attagene cis-factorial RARE DR5 reporter, mRNA; actives raise or lower the signal
In short: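 Reporter transcripts from a DR5-regulated unit, measured via RT-PCR plus capillary electrophoresis, reflect endogenous RAR activity in transiently transfected human HepG2 liver cells. Exposure lasted 24 h; gain or loss of signal scored against DMSO.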

[8] = ATG_AP_1_CIS: Attagene CIS-FACTORIAL HepG2 Assay for human Activator Protein 1 (AP-1) (AID 2282931); settings: HepG2 Attagene cis-factorial AP-1 reporter mRNA; actives raise or lower the signal
In short: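 Multiplexed HepG2 reporter assay, 24 h dosing. mRNA induction detected by RT-PCR plus capillary electrophoresis. Activity fitted in both directions against DMSO.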

[9] = molecular target: Transcription factor E2F1 (Homo sapiens) (UniProt Q01094); test: ATG_E2F_CIS: Attagene CIS-FACTORIAL HepG2 Assay for human E2F Transcription Factor 1 (AID 2282935); settings: HepG2 Attagene cis-reporter, E2F reporter RNA transcripts; actives raise or lower the signal
In short: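 Gain or loss of reporter transcript, fitted against DMSO, reflects E2F1-driven transcription. Transiently transfected HepG2 dosed 24 h before RNA isolation. Quantified by fluorescent RT-PCR products separated by capillary electrophoresis.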

[10] = molecular target: CCAAT/enhancer-binding protein beta (Homo sapiens) (UniProt P17676); test: ATG_C_EBP_CIS: Attagene CIS-FACTORIAL HepG2 Assay for human CCAAT/Enhancer Binding Protein (C/EBP) beta (AID 2282927); settings: HepG2 Attagene cis-factorial transcription factor reporter; actives raise or lower the signal
In short: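 Endogenous C/EBPb-driven reporter transcripts measured in transfected human HepG2 cells at 24 h via RT-PCR and capillary electrophoresis of labelled fragments. Activity fitted in both directions relative to DMSO baseline.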

Aryl hydrocarbon receptor (Homo sapiens), sequence (P35869 whole entry, looked up): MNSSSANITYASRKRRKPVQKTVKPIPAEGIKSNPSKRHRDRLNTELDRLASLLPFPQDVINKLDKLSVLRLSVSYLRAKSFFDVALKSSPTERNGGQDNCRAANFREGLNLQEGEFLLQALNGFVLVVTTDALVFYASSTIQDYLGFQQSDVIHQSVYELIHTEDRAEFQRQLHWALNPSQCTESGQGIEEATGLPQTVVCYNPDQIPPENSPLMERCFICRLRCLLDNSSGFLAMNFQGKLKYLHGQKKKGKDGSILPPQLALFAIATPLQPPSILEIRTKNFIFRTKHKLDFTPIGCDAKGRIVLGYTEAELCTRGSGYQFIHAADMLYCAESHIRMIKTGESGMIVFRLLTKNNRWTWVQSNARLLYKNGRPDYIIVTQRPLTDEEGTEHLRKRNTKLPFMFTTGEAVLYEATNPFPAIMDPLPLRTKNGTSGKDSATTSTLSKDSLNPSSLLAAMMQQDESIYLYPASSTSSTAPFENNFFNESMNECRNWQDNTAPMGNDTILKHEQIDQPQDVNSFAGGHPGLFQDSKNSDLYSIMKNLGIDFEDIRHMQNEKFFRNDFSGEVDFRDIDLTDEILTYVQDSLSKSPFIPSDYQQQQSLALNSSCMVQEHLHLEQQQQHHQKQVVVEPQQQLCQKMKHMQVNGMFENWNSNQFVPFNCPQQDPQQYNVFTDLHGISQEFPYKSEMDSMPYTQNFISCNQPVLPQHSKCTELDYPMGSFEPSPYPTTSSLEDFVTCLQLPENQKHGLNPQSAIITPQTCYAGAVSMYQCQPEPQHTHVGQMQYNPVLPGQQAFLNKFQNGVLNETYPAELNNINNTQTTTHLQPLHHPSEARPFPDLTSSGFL
Retinoic acid receptor alpha (Homo sapiens), sequence (P10276 whole entry, looked up): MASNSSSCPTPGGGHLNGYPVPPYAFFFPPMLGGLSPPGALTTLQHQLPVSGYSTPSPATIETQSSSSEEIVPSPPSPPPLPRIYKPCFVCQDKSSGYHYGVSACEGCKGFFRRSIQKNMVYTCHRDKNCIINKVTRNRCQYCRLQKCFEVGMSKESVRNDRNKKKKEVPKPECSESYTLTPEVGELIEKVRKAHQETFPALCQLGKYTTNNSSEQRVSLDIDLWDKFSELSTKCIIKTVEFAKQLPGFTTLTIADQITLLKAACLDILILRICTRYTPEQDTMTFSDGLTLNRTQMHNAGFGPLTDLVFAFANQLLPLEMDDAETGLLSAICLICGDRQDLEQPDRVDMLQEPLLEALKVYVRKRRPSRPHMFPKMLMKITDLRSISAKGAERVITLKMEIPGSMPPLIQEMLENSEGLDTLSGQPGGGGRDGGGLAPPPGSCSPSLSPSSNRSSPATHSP
Transcription factor E2F1 (Homo sapiens), sequence (Q01094 whole entry, looked up): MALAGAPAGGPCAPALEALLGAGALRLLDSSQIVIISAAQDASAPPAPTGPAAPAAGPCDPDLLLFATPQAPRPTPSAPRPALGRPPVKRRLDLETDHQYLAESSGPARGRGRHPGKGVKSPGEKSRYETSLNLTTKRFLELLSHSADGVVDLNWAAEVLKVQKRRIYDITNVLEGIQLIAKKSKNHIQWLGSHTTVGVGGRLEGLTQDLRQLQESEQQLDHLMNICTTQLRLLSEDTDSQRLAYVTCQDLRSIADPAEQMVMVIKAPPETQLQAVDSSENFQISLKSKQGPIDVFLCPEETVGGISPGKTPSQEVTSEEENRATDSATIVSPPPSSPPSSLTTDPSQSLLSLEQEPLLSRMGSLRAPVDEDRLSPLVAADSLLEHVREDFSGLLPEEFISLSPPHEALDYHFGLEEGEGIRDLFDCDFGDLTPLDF
CCAAT/enhancer-binding protein beta (Homo sapiens), sequence (P17676 whole entry, looked up, the tested form may be a part): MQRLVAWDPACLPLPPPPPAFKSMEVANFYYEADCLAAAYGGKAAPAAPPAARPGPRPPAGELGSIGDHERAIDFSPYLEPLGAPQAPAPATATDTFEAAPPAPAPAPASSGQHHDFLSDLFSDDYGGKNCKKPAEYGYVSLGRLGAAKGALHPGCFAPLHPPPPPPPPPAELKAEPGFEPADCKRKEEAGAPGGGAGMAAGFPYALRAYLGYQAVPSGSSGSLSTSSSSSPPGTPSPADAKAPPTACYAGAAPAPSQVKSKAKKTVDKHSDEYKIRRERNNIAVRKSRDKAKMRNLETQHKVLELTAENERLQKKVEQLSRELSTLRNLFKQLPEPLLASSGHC

| SMILES | outcome [1] | AC50 [2] | AC50 [3] | outcome [4] | outcome [5] | outcome [6] | outcome [7] | outcome [2] | outcome [3] | outcome [8] | outcome [9] | AC50 [4] | AC50 [6] | outcome [10] |
| --- | --- | --- | --- | --- | --- | --- | --- | --- | --- | --- | --- | --- | --- | --- |
| CC(C)(C)c1ccccc1OP(=O)(Oc1ccccc1)Oc1ccccc1 | inactive | 100 µM (active) | 27.1 µM (active) | inactive | inactive | inactive | inactive | – | – | – | – | – | – | – |
| Cc1ccc([N+](=O)[O-])cc1C | inactive | – | – | inactive | inactive | inactive | inactive | inactive | inactive | inactive | inactive | – | – | – |
| CCCCC(CC)COP(=O)(Oc1ccccc1)Oc1ccccc1 (configuration not stated) | inactive | 35.4 µM (active) | 26.1 µM (active) | – | – | – | inactive | – | – | – | – | 17.8 µM (active) | 21.4 µM (active) | – |
| CC(C)(C)c1ccc(O)cc1 | – | 100 µM (active) | – | inactive | inactive | – | – | – | inactive | – | – | – | 58.1 µM (active) | inactive |
| FC(F)(F)c1ccc(Cl)cc1 | inactive | – | – | inactive | inactive | inactive | inactive | inactive | inactive | inactive | inactive | – | – | – |
